Compound activity deposited in PubChem by several laboratories.
An excerpt weighted towards active compounds, which were near 4.2% of everything screened.
tim23-1 inh: growth inhibitors of tim23-1 mutant yeast; inhibition, % at 20 µM; AID 463212; S. cerevisiae tim23-1 growth, BacTiter-Glo luminescence, 24 h; 330,000 compounds, 1.3% hits;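 active means growth inhibition of the mutant yeast at or above 50%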;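 further: temperature-sensitive mutant grown at 25 °C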
tim10-1 inh: inhibits growth of tim10-1 mutant yeast | AID 463190 | inhibition, % at 20 µM | S. cerevisiae tim10-1 ts strain growth, BacTiter-Glo, 24 h | 330,000 compounds, 2.2% hits;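 active means inhibition of at least 40%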;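 further: mutant grown at 25 °C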
NLRP3 yeast inh: blocks the NALP3 inflammasome reconstituted in yeast; Yeast reconstituted NLRP3/ASC/caspase-1, beta-gal luminescence, 24 h; inhibition, % at 10 µM; 330,000 compounds, 0.39% hits;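 active means inhibition of 50% or more; inactive means inhibition below 50%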
TIM10 inh: TIM10 yeast growth inhibition. 330,000 compounds, 1.4% hits. inhibition, % at 10 µM. S. cerevisiae TIM10 strain growth, BacTiter-Glo luminescence, 24 h;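 active means inhibition of 40% or more at the single tested concentration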;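 further: wild-type TIM10 isogenic control strain grown at permissive 25 °C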
NALP1 inh: blocks the NALP1 inflammasome reconstituted in yeast | S. cerevisiae NALP1/ASC/caspase-1 growth, X-gal OD620, 72 h | inhibition, % at 10 µM | 280,000 compounds, 0.61% hits | AID 2071; in the data active means inhibition mostly above about 24%, no sharp cut-off; inactive means mostly below about 32%
V-ATPase pH: alters yeast V-ATPase proton transport. AID 504577. response, % at 10 µM. 350,000 compounds, 0.37% hits. S. cerevisiae, pHLuorin cytosolic pH fluorescence; in the data active means response mostly above about 7.3%, no sharp cut-off; inactive means mostly below about 5.4%; further: actives read high
tim10-1 conf: tim10-1 yeast growth inhibition, confirmed. 7,400 compounds, 56% hits. inhibition, % at 20 µM. S. cerevisiae tim10-1 ts strain growth, BacTiter-Glo, 24 h. AID 463213. shares compounds with tim10-1 inh;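 active means inhibition of yeast growth at or above a set limit in either of two repeat tests at 20 µM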;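 further: tim10-1 mutant grown at permissive 25 °C to find synthetic lethal compounds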
Of the large screens only hits and unclear results are named; the others gave an inactive call (follow-up assays come after a bar, where shown).

O=C(c1cccc(COc2ccc(Cl)cc2Cl)c1)N1CCN(c2ccccn2)CC1	tim10-1 inh 42 | tim10-1 conf inactive
O=C(CSC(=S)N1CCCC1)c1ccccc1	none
CC(=O)N1CCc2cc(Br)cc(S(=O)(=O)NCCCN(C)Cc3ccccc3)c21	none
Cc1cc(C)n(Cc2cccc(C(=O)N/N=C/c3cccnc3)c2)n1	none
CC(=O)O[C@]1(C(C)=O)CC[C@H]2[C@@H]3C=CC4=CC(=O)C=C[C@]4(C)[C@H]3CC[C@@]21C	tim10-1 inh 40 | tim10-1 conf inactive
O=C(c1ccco1)N1CCN(c2ncnc3scc(-c4cccs4)c23)CC1	tim10-1 inh 45.6 | tim10-1 conf inactive
Cc1ccc(CNCCCn2cnc3c(OCc4ccccc4)ncnc32)o1	none (no result: tim23-1 inh, tim10-1 inh, NLRP3 yeast inh, TIM10 inh, NALP1 inh)
O=c1c(O)c(-c2ccc(O)cc2O)oc2cc(O)cc(O)c12	none (no result: tim23-1 inh, tim10-1 inh, NLRP3 yeast inh, TIM10 inh, V-ATPase pH)
Cc1ccc(N=C2C(=O)Nc3ccc(Br)cc32)cc1	tim10-1 inh 48 | tim10-1 conf inactive
COCCNC(=O)/C(C#N)=C/c1c(N2CCCCCC2)nc2ccccn2c1=O	none
COc1ccc(CNc2nc3ccc(C)cc3s2)c(OC)c1OC	none
O=C(Cc1ncc(C(F)(F)F)cc1Cl)N1CCN(c2cccc(Cl)c2)CC1	tim10-1 inh 43 | tim10-1 conf inactive
CCn1c(SCc2nc3ccccc3c(=O)[nH]2)nc2ccccc21	tim10-1 inh 44 | tim10-1 conf inactive
CCc1ccc(-c2cc3c(=O)n(CC(=O)NCCCN4CCC(Cc5ccccc5)CC4)nc(C)n3n2)cc1	tim10-1 inh 53 | tim10-1 conf inactive
Fc1ccccc1Cc1noc(CN2CCC(OCc3cccnc3)CC2)n1	none
CC1CCN(CCCNC(=O)C2CCN(S(=O)(=O)N3CCC4(CC3)OCCO4)CC2)CC1	none
CC1(C)Cc2c(ccc3ccccc23)/C(=C/C(=O)N2CCCCC2)N1	tim10-1 inh 45 | tim10-1 conf 32
Cc1ccc(NC(=O)COc2ccc(Cl)cc2Cl)cc1S(=O)(=O)N1CCOCC1	tim10-1 inh 48.7 (no result: NALP1 inh) | tim10-1 conf inactive
CC(C)n1c(O)c(N=NC(=O)C2COc3ccccc3O2)c2ccccc21 (configuration not stated)	tim10-1 inh 47.9 | tim10-1 conf inactive
CCNC(=S)Nc1scc(-c2ccccc2)c1C(=O)OCC	tim10-1 inh 41.1 | tim10-1 conf inactive
N/C(=N\OC(=O)CCC1CCCC1)c1ccc([N+](=O)[O-])cc1	tim10-1 inh 60.5 | tim10-1 conf 57.9
CCOC(=O)c1cccc(NC(=O)CSc2nnc(C)n2CC2CCCO2)c1 (configuration not stated)	none
CCCn1c(C)nc2c(c1=O)c1nc3ccccc3nc1n2CCC1=CCCCC1	tim10-1 inh 49 | tim10-1 conf inactive
Nc1nc(N)c(C=Nc2ccc(Br)cc2)c(Nc2ccc(Br)cc2)n1	tim10-1 inh 57 | tim10-1 conf 32
COc1ccccc1N/C(=N/S(=O)(=O)c1ccc(Cl)cc1)c1ccccc1	tim10-1 inh 41 | tim10-1 conf inactive
COc1ccc(C(=O)C(=O)c2ccc(OCCO)cc2)cc1	none (no result: NALP1 inh)
Cc1ccc(C(C)(C)C)cc1S(=O)(=O)Nc1nc2ccccc2nc1Cl	tim10-1 inh 41 | tim10-1 conf 40
CSc1ccc(/C=C/C(=O)c2ccc(NC(=O)C(C)C)cc2)cc1	tim10-1 inh 42 | tim10-1 conf 40
Cc1ccc2[nH]c(C(=O)N3CCN(C(c4ccccc4)c4ccccc4)CC3)cc2c1	none
CCNC(=S)N1CCN(CCN=CC2=C(O)CC(c3cccs3)CC2=O)CC1 (configuration not stated)	none
COc1ccccc1/C=C/C(=O)OCC(=O)Nc1c(C)nn(-c2ccccc2)c1C	tim10-1 inh 45 (no result: NALP1 inh) | tim10-1 conf inactive
Nc1c(C(=O)NCc2ccc(Cl)cc2)sc2nc3c(c(C(F)(F)F)c12)CCC3	tim10-1 inh 46 | tim10-1 conf inactive
S=C1NC(c2cccs2)=CC(c2ccc(Br)cc2)N1 (configuration not stated)	tim10-1 inh 41 | tim10-1 conf 33
NC(=O)c1ccsc1NC(=O)c1cccs1	none (no result: NALP1 inh)
CCOc1ccc(NS(=O)(=O)c2ccc(NS(=O)(=O)c3ccccc3)cc2)cc1	none
O=C(CSc1nc2ncc(Cl)cc2[nH]1)Nc1cccc(F)c1	none
Nc1nc(CN2CCN(C(=O)c3ccco3)CC2)nc(Nc2cccc(Cl)c2)n1	none
COc1cc(C)c(Cl)cc1S(=O)(=O)N1CCCC1	none
CC(C)(C)Cc1nc2ccccc2n1CCc1ccccc1	tim10-1 inh 41 | tim10-1 conf inactive
CC(OC(=O)Cc1c(F)cccc1Cl)C(=O)NC1(C#N)CCCCC1 (configuration not stated)	none (no result: NALP1 inh)
CCOc1cc(/C=C2\C(=O)N(Cc3ccc(C)cc3)C(C)=C2C(=O)OC)ccc1O	tim10-1 inh 44 | tim10-1 conf inactive
c1nc(SSc2ncnc3nc[nH]c23)c2[nH]cnc2n1	none (no result: tim23-1 inh, tim10-1 inh, NLRP3 yeast inh, TIM10 inh, NALP1 inh)
CCOC(=O)n1c(=O)n(Cc2ccccc2Cl)c2ccccc21	tim10-1 inh 43 | tim10-1 conf 33
S=c1[nH]nc(Nc2ccc(Cl)cc2)s1	tim10-1 inh 40.4 | tim10-1 conf 34.2
C/C(=N\OCc1ccc(C#N)cc1)c1ccc(S(=O)(=O)N(C)C)cc1	tim10-1 inh 42 | tim10-1 conf 41
CCOc1ccccc1N1CCN(C(=O)NCc2ccc(C)cc2)CC1	none
COc1ccc(OC)c(S(=O)(=O)N2CCN3CCCC3C2)c1 (configuration not stated)	none
COc1ccc(C(=O)NNC(=S)NC(=O)c2cccc([N+](=O)[O-])c2)cc1	none (no result: NALP1 inh)
Cc1c(Cc2ccccc2)c(=O)oc2cc(OCC(=O)N3CCC(C(N)=O)CC3)ccc12	none
O=C(Nc1nc(-c2ccc(Cl)s2)cs1)c1cccs1	tim10-1 inh 42 | tim10-1 conf inactive
Cc1cc(C)c2c(CN3CCCCC3)cc(=O)oc2c1	none
Cc1cc(C)c2oc(=O)cc(CN3CCCCC3)c2c1	none
COc1ccc(C(=O)/C(=C/O)N=Nc2ccc(F)cc2)cc1	tim10-1 inh 45.0 | tim10-1 conf inactive
CC(=O)OCCc1[nH]c2ccccc2c1C	none
COc1ccc(OC)c(S(=O)(=O)N2C(C)CCCC2C)c1 (configuration not stated)	tim10-1 inh 42 | tim10-1 conf inactive
COc1ccc(OCc2nn[nH]n2)cc1	none
COc1ccc(C(C)(C)C)cc1S(=O)(=O)n1ccnc1C	none
CCOC(=O)C1CCN(C(=O)CN(Cc2ccc(Cl)cc2)S(C)(=O)=O)CC1	tim10-1 inh 97 (no result: NALP1 inh) | tim10-1 conf inactive
C[C@@H]1C(c2cccc(Cl)c2)=NN(c2ccccc2)[C@H]1C(=O)N1CCOC1=O	none (no result: NLRP3 yeast inh, NALP1 inh)
O=C(c1cc2ccccc2oc1=O)N(Cc1cccs1)Cc1cccs1	tim10-1 inh 42.4 | tim10-1 conf inactive
